Compound activity as filed in PubChem BioAssay.
KCNQ2 inh = blocks the rat KCNQ2 potassium channel | 310,000 compounds, 1.1% hits | O88943 | B-score at 10 µM | CHO-K1 KCNQ2, FluxOR thallium flux, 20 min; hits give low values;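 active = fluorescence ratio B-score at most minus 3 library SDs, with starting brightness B-score within 2 library SDs, cut at about -5.5 in these data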
Target sequence (O88943 whole entry, looked up): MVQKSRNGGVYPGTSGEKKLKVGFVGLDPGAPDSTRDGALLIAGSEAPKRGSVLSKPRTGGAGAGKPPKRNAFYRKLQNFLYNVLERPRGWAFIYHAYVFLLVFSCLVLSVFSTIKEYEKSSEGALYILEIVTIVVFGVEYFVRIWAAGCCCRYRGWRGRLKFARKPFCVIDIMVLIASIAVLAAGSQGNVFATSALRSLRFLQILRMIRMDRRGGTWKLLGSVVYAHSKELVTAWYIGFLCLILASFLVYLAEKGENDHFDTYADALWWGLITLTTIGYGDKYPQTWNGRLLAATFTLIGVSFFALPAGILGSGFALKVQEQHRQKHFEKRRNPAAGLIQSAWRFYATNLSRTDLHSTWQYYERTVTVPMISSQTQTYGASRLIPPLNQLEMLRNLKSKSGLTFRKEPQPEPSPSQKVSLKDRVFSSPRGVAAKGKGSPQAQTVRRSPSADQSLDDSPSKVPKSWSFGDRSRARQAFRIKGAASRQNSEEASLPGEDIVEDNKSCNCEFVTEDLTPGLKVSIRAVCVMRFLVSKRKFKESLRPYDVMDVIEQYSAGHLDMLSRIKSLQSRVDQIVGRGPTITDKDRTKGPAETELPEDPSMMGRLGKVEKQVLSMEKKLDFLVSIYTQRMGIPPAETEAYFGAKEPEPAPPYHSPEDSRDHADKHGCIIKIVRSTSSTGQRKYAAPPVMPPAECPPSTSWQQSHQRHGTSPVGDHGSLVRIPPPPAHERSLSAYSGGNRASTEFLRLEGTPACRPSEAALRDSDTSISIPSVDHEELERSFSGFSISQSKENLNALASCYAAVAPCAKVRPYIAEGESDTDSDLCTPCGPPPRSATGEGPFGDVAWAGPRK
KCNQ2 enhance = KCNQ2 (rat) channel potentiation | AID 2239 | CHO-K1 KCNQ2, FluxOR thallium flux fluorescence; hits give high values | B-score at 10 µM | 310,000 compounds, 0.54% hits;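 active = fluorescence ratio B-score at least 3 SD of library B-scores, with initial fluorescence B-score within 3 of them, cut at about 5.3 in these data; same plate scores as AID 2156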;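 note: B-score of peak minus minimum over baseline fluorescence ratio after K+ and Tl+ stimulus; positive B-score means potentiation of KCNQ2 with more thallium influx and brighter signal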
* marks the source's active call; other numbers are inactive results. The list is not random: actives were taken first. Their share in the collection is about 1.6%.

For CCC(C)Sc1ccc([C@H]2N[C@@](Cc3ccccc3)(C(=O)OC)[C@H]3C(=O)N(CC)C(=O)[C@@H]23)cc1 (some centres undefined) the results were KCNQ2 inh inactive and KCNQ2 enhance 0.01.
For NCCCC[C@@H](C(=O)N1CCNCC1)n1cc([C@@H](N)CO)nn1 the results were KCNQ2 inh inactive and KCNQ2 enhance 0.72.
For O=C(CN(Cc1ccc(Br)cc1)S(=O)(=O)c1ccccc1)NCc1ccccn1 the results were KCNQ2 inh -6.5* and KCNQ2 enhance -6.5.
Screening O=S(=O)(Cc1ccccc1)Oc1ccccc1 returned KCNQ2 inh inactive.
For O=C(COc1ccc2c(c1)OCO2)NC12CC3CC(CC(C3)C1)C2 the results were KCNQ2 inh inactive.
`CCOC(=O)c1ccc(NC(=S)NC(=O)c2cncc(Br)c2)cc1` gave KCNQ2 inh inactive.
For COc1ccc(C(C(=O)NC(C)(C)C)N(C(=O)CNC(=O)c2cccs2)c2cccnc2)cc1OC (centres undefined) the results were KCNQ2 inh inactive and KCNQ2 enhance 0.45.
For CCCCN(C)C(=S)Nc1ccsc1C(=O)OC the results were KCNQ2 inh inactive.
`COCCn1c(SCc2ccc(F)cc2)nc2c1c(=O)[nH]c(=O)n2C` gave KCNQ2 inh inactive and KCNQ2 enhance 1.7.
Cc1ccc(N(CC(=O)NC(C)(C)C)C(=O)CCC(=O)Nc2nccs2)c(C)c1 was read as KCNQ2 inh inactive and KCNQ2 enhance 1.7.
Screening CCCn1c2ccccc2c2cnn(CC(=O)N3CCOCC3)c(=O)c21 returned KCNQ2 inh inactive and KCNQ2 enhance 3.1.
Screening CCCN(CCC)S(=O)(=O)c1ccc(C(=O)Nc2nc(-c3ccccc3)c(C(=O)OCC)s2)cc1 returned KCNQ2 inh inactive.
Screening COc1ccc(OC)c(S(=O)(=O)N2CCC(C(=O)NCc3ccc4c(c3)OCO4)CC2)c1 returned KCNQ2 inh inactive and KCNQ2 enhance 1.9.
`c1ccc(-c2nc3c4ccccc4ccn3c2CN2CCCCC2)cc1` gave KCNQ2 inh -5.6* and KCNQ2 enhance -5.6.
CCC(C)(C)NC(=O)CSc1nc(Cc2ccccc2)nc2ccccc12 was read as KCNQ2 inh -6.3* and KCNQ2 enhance -6.3.
Screening O=C(c1cccc(-c2nnc(-c3ccccc3)o2)c1)N1CCCCCC1 returned KCNQ2 inh -5.8* and KCNQ2 enhance -5.8.
For CC(C)OC(=O)C(C)(C)Oc1ccc(C(=O)c2ccc(Cl)cc2)cc1 the results were KCNQ2 inh -8.1* and KCNQ2 enhance -8.1.
CCCN(C(=O)CCOc1ccc(C(C)(C)C)cc1)c1c(N)n(Cc2ccccc2)c(=O)[nH]c1=O was read as KCNQ2 inh inactive and KCNQ2 enhance 1.
CCNc1nc(NC(C)C)nc(SCCOc2ccc(C)cc2)n1 was read as KCNQ2 inh -5.6* and KCNQ2 enhance -5.6.
`O=C(CCCC(=O)OCC(Cl)=C(Cl)Cl)Nc1ccc(F)cc1` gave KCNQ2 inh inactive and KCNQ2 enhance 9.2*.
Screening COc1cc(/C=N/NC(=O)Cc2ccccc2)ccc1Oc1ccc([N+](=O)[O-])cc1[N+](=O)[O-] returned KCNQ2 inh inactive and KCNQ2 enhance 0.78.
`O=C(CN(C(=O)c1csnn1)c1ccc(Cl)cc1)NCc1ccc2c(c1)OCO2` gave KCNQ2 inh inactive and KCNQ2 enhance 1.6.
Screening Cc1nc2c(c(=O)c3ccccc3n2C)c(=O)n1C1CCCCCC1 returned KCNQ2 inh inactive and KCNQ2 enhance 0.08.
For Cc1ccc(C(=O)N[C@@H](C)CN2C3=NC[C@H](C(C)C)N3C[C@H]2Cc2ccc(O)cc2)cc1Br the results were KCNQ2 inh inactive.
Screening CC(C)C(=O)N1CCN(c2ccccc2NC(=O)c2cccc(Cl)c2)CC1 returned KCNQ2 inh -6.6* and KCNQ2 enhance -6.6.
For N#CCCSc1ccccc1NC(=O)c1cc(=O)c2ccccc2o1 the results were KCNQ2 inh inactive and KCNQ2 enhance 1.9.
Screening CCn1c(CC(=O)Nc2cccc(Cl)c2Cl)nnc1SCCOc1ccc(OC)cc1 returned KCNQ2 inh -6.1* and KCNQ2 enhance -6.1.
Screening Cn1cnc2c(NCc3ccco3)ncnc21 returned KCNQ2 inh -7* and KCNQ2 enhance -7.
For O=C(NC1CCCCCC1)c1ccc(CS(=O)Cc2cccc(Cl)c2)o1 (centres undefined) the results were KCNQ2 inh inactive and KCNQ2 enhance 0.42.
For COc1ccccc1CNC(=O)Cc1c[nH]c2ccccc12 the results were KCNQ2 inh inactive.
For C=CCSc1nc2ccccc2c(=O)n1Cc1ccccc1 the results were KCNQ2 inh -5.7* and KCNQ2 enhance -5.7.
For COc1cccc(/C=N/NC(=O)c2nc(-c3ccccc3)cc(-c3ccccc3)n2)c1 the results were KCNQ2 inh -6.9* and KCNQ2 enhance -6.9.
`CC(NC(=O)c1ccccc1Br)c1ccc2c(c1)CCCC2` (centres undefined) gave KCNQ2 inh inactive.
Screening Cc1cccc(CS(=O)(=O)c2ncc(CO)n2C)c1 returned KCNQ2 inh inactive and KCNQ2 enhance 1.5.
Cc1ccc(S(=O)(=O)N2Cc3ccccc3CC2C(=O)Nc2ccc3c(c2)OCO3)cc1 (centres undefined) was read as KCNQ2 inh -5.6* and KCNQ2 enhance -5.6.
CCOc1ccc2ccccc2c1C(=O)NCC(c1ccc(N(C)C)cc1)N(C)C (centres undefined) was read as KCNQ2 inh inactive and KCNQ2 enhance 1.2.
COc1ccc(NC(=O)c2ccc3c(=O)n(CC4CCCO4)c(=S)[nH]c3c2)c(OC)c1 (centres undefined) was read as KCNQ2 inh inactive.
CC(=O)Nc1ccc(N(C(=O)c2ccco2)C(C(=O)NC2CCCC2)c2ccncc2)cc1 (centres undefined) was read as KCNQ2 inh inactive and KCNQ2 enhance 2.
COc1ccccc1C(=O)N/C(=C\c1ccc(Br)cc1)C(=O)NCCO was read as KCNQ2 inh inactive.
Screening O=C(C1=C[C@H](c2ccc(C(F)(F)F)cc2)C[C@H](OCCCCO)O1)N1CCN(Cc2ccc3c(c2)OCO3)CC1 returned KCNQ2 inh inactive.
Screening CCC1CCCCN1C(=S)NC(=O)c1ccc([N+](=O)[O-])cc1 (centres undefined) returned KCNQ2 inh inactive and KCNQ2 enhance 7.8*.
Screening O=C(c1cnn2c(C(F)(F)F)cc(-c3ccco3)nc12)N1CCCCCC1 returned KCNQ2 inh inactive and KCNQ2 enhance 0.19.
`COc1ccccc1C(=O)NCCNc1ccc([N+](=O)[O-])cc1Cl` gave KCNQ2 inh inactive.
Screening O=C(CC1CCCCC1)NCCS(=O)(=O)N1CCN(c2ccccc2)CC1 returned KCNQ2 inh inactive and KCNQ2 enhance 0.82.
For CCOC(=O)c1cnc2ccc(C)cc2c1Sc1ccc(F)cc1 the results were KCNQ2 inh -5.5* and KCNQ2 enhance -5.5.
`CCC(Sc1nc(C)cc(C)n1)C(=O)Nc1cc(C)on1` (centres undefined) gave KCNQ2 inh inactive.
Screening Cc1ccc(C(=O)COc2cc(O)c3c(=O)cc(-c4ccccc4)oc3c2)cc1 returned KCNQ2 inh inactive.
For CCCCc1ccc(NC(=O)CC(C)=O)cc1 the results were KCNQ2 inh inactive and KCNQ2 enhance 1.
`COc1ccc(/C(N)=N/OC(=O)CC2CCCCC2)cc1OC` gave KCNQ2 inh inactive and KCNQ2 enhance 0.35.
